# Compounds without any hit were thinned out: in the full panel of roughly 83,000, 20% have a hit.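 The test compound was applied at a single concentration to cells in 96-well plates for 48 hours, and percent growth was recorded.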 Activity calls are given as the source filed them. The calls were made as follows: active = growth percent below 10; inactive = the rest.
# System: SN12C renal
# Assay: NCI-60 one-dose screen, 48 h (100 = growth as untreated, 0 = no growth, -100 = all killed)
# Conditions: 10 µM unless noted
row,SMILES,growth
1,NC1=NC(=O)NC1(c1ccccc1)c1ccccc1,88.1% (inactive)
2,N#C/C(C(=O)c1ccccc1)=C1/C(=O)Nc2ccccc21,93.1% (inactive)
3,CN(Cc1cccc(C(F)(F)F)c1)C(=O)[C@@H](CC(=O)N1CCC(N2CCCCC2)CC1)N1C(=O)[C@@H](N2C(=O)OC[C@@H]2c2ccccc2)[C@H]1/C=C/c1ccccc1,82.6% (inactive)
4,CCOc1ccc(S(=O)(=O)Nc2ccc3c(c2)N(S(=O)(=O)CC)CCC3)cc1,85.1% (inactive)
5,CCOC(=O)C(=Cc1ccccc1[N+](=O)[O-])C(=O)OCC,24.5% (inactive)
6,COc1cc(/C=C/C(=O)/C=C/c2ccc(-n3ccnc3C)cc2)ccc1O,91.4% (inactive)
7,CCOC(=O)CC(c1ccccc1)C(C#N)c1ccccc1 (stereo not given),109% (inactive)
8,Cc1ccc(C2=C/C(=C/c3ccc(Br)cc3)C(=O)N2CCc2ccc(S(N)(=O)=O)cc2)cc1,95.9% (inactive)
9,Cc1ccc(NC(=O)N[C@@H](Cc2cc(F)cc(F)c2)C(=O)N[C@@H]2C(=O)N3CCC[C@H]3C(=O)N3CCCC[C@H]3C(=O)N[C@@H](C)C(=O)N3C[C@H](C)C[C@H]3C(=O)O[C@H]2C)cc1,18.1% (inactive)
10,C=C(C)[C@@H]1CC[C@]2(C)[C@H](CC[C@@H]3[C@@H]([C@@](C)(O)CCC=C(C)C)CC[C@]32C)[C@@]1(C)CCC(=O)O,-64.2% [100 µM] (active)
11,C=CCCCCCCCCC(=O)OC(C)C,105% (inactive)
12,O=C1Nc2ccccc2/C1=C/C(=O)c1ccc(N2CCCCC2)cc1,73.5% (inactive)
13,O=C(N=c1n(-c2ccccc2)nc2n1CCN2C1=NCCN1C(=O)c1ccc(Cl)cc1)c1ccc(Cl)cc1,80.8% (inactive)
14,CC1=CC[C@@H]2C(C)(C)[C@@H](O)CC[C@@]2(C)[C@@H]1COc1ccc2ccc(=O)oc2c1,32.5% (inactive)
15,CSc1nc2sc3cc(Cl)c(Cl)cc3n2c(=N)c1C#N,98.4% (inactive)
16,COc1ccc(C(=O)CCC(=O)O)cc1,89% (inactive)
17,O=C(CCNCc1ccccc1)c1ccccc1,109% (inactive)
18,NC(=O)CC1C=CCC1 (stereo not given),99.4% (inactive)

row,SMILES,growth
1,CCNc1cc2c(cc1Br)-c1ccccc1C2=O,94.5% (inactive)
2,O=C(O)c1cn(C2CC2)c2cc(N3CCN(Cc4c(O)ccc5ccccc45)CC3)c(F)cc2c1=O,30.3% (inactive)
3,CCOC(=O)COc1ccc2c(c1)O/C(=C\c1ccc(O)cc1)C2=O,98.7% (inactive)
4,Nc1cc(NN=C(c2ccc(O)cc2)c2ccc(O)cc2)c([N+](=O)[O-])cc1[N+](=O)[O-],53% (inactive)
5,CCCCCCNC(=O)Nc1ncnc2c1ncn2-c1ccccc1,97.3% (inactive)
6,C[C@]12CCc3c(ccc4cc(O)ccc34)[C@@H]1CC[C@H]2O,87.6% (inactive)
7,Nc1nc(Nc2ccccc2)c2ncn(Cc3ccc4c(c3)OCO4)c2n1,43% (inactive)
8,COc1ccc(OC)c(NC=O)c1,107% (inactive)
9,Fc1cc2[nH]ncc2c2c3c(c(-c4cn[nH]c4)nc12)CCCC3,7.63% (active)
10,CCN(CC)CCCCCCNc1cccc2cc(Br)cnc12,104% (inactive)
11,O=C(CSc1nc2ccc([N+](=O)[O-])cc2[nH]1)Nc1cccc(Cl)c1,6.25% (active)
12,CCN(CC)CCCOc1ccc2c(c1)O/C(=C\c1cccc(OC)c1)C2=O,87.1% (inactive)
13,CC1(C)C(=O)/C(=C\c2ccco2)C[C@]2(C)[C@H]3CC=C4[C@@H]5C[C@](C)(C(=O)O)CC[C@]5(C)CC[C@@]4(C)[C@]3(C)CC[C@@H]12,-50.8% [100 µM] (active)
14,C=C(C)[C@@H]1CC[C@]2(C(=O)NCCCCCCN(CCCN)CCCN)CC[C@]3(C)[C@H](CC[C@@H]4[C@@]5(C)CC[C@H](OCCCN)C(C)(C)[C@@H]5CC[C@]43C)[C@@H]12,81.9% [100 µM] (inactive)
15,C=C(C)[C@@H]1CC[C@]2(COC(=O)c3ccccc3C(=O)O)CC[C@]3(C)[C@H](CC[C@@H]4[C@@]5(C)CC[C@H](OC(=O)c6ccccc6C(=O)O)C(C)(C)[C@@H]5CC[C@]43C)[C@@H]12,27.8% [100 µM] (inactive)
16,COc1ccc2c(c1)c(-c1noc(-c3cn(C)c4ncc(F)cc34)n1)cn2C,52.7% (inactive)
17,c1ccc(-c2nnc(-c3c[nH]c4ncccc34)s2)cc1,86.6% (inactive)

# — PubChem BioAssay (NCI)
